# Laboratory results as given in PubChem BioAssay (EPA / NIEHS).
# The source made the active and inactive calls. The calls were made as follows: active = hit-call score of the fitted dose curve at least 0.9, where 1 is the maximum; inactive = score below 0.9.
# Assay: ATG_SREBP_CIS: Attagene CIS-FACTORIAL HepG2 Assay for human Sterol Regulatory Element Binding (SREBP) (AID 2282962)
# Details: HepG2 Attagene cis-factorial SREBP reporter, mRNA; actives raise or lower the signal
# Experimental: ATG_CIS is a cell-based, multiplexed-readout assay that uses HepG2, a human liver cell line, with measurements taken at 24 hours after chemical dosing in a 24-well plate.ATG_SREBP_CIS is one of 52 assay component(s) measured or calculated from the ATG_CIS assay. It is designed to make measurements of mRNA induction, a form of inducible reporter, as detected with fluorescence intensity signals by Reverse transcription polymerase chain reaction (RT-PCR) and Capillary electrophoresis technology.Data from the assay component ATG_SREBP_CIS was analyzed into 1 assay endpoint. This assay endpoint, ATG_SREBP_CIS, was analyzed with bidirectional fitting relative to DMSO as the negative control and baseline of activity. Using a type of inducible reporter, measures of mRNA for gain or loss-of-signal activity can be used to understand the reporter gene at the transcription factor-level as they relate to the gene SREBF1. Furthermore, this assay endpoint can be referred to as a primary readout, because this assay has produced multiple assay endpoints where this one serves a reporter gene function. To generalize the intended target to other relatable targets, this assay endpoint is annotated to the dna binding intended target family, where the subfamily is basic helix-loop-helix leucine zipper.
# Human liver HepG2 cells are transiently transfected with multiple reporter transcription units (MRTUs) in 6-well plates using FuGene 6 reagent (Roche; 3 ml FuGene/1 mg DNA). The MRTU constructs are regulated by a cis-regulating element (promoter). […] A major difference between the CIS and TRANS system is that in CIS activities of endogenous TFs are measured, whereas the TRANS assay evaluates changes in activities of exogenous, chimeric NR-Gal4 proteins. […] At the end of 24 hour incubation, total RNA was isolated using TriZol reagent (Invitrogen). The isolated RNA is then reverse-transcribed using oligo(dT) primer and Mo-MLV reverse transcriptase (Invitrogen) with DNAse I (Ambion) treatment for 30 min. The one-tenth of the produced cDNA was amplified by PCR using Taq DNA polymerase (Invitrogen) and two reporter sequence-specific primers. The PCR products were fluorescently labeled by primer extension with 6-arboxyfluorescein (6-FAM) 5'-labeled reporter sequence-specific primer (2 min at 95 C, 20 s at 68 C and 10 min at 72 C) and these products were digested with 5U of HpaI (New England Biolabs) for 2h at 37 C. The fragments were purified using Qiaquick PCR columns (Qiagen), analyzed on an ABI 3130xL genetic analyzer (Applied Biosystems) with peak positions identified by using a set of X-rhodamine (ROX)-labeled MapMarker1000 molecular weight standards (BioVentures). The raw capillary electrophoresis data was processed using Attagraph software (Attagene).
Compound,outcome,AC50
O=C(O)CF,inactive,
Cc1c([N+](=O)[O-])cc2c(c1[N+](=O)[O-])C(C)(C)CC2(C)C,,7.71 µM (active)
CCCCOCC1CO1 (stereo not given),inactive,
CNC(=O)Oc1ccc(N(C)C)c(C)c1,inactive,
CCN(CC)c1ccccc1,inactive,
CCCCc1ccc(O)cc1,inactive,
ClC(Cl)(Cl)c1ccccc1,inactive,
c1ccc2c(c1)sc1ccccc12,inactive,
CCCCN(CC)C(=O)SCCC,inactive,
CCOP(=S)(OCC)SCSCC,inactive,
COC(N)=O,inactive,
CCOP(=S)(OCC)SCSc1ccc(Cl)cc1,inactive,
CC(O)C#N (stereo not given),inactive,
CSC(C)(C)C=NO,inactive,
O=C(O)C(F)(F)OC(F)(F)C(F)(F)OC(F)(F)C(=O)O,inactive,
O=[N+]([O-])c1cc(Cl)ccc1Cl,inactive,
O=P(Oc1ccccc1)(Oc1ccccc1)Oc1ccccc1,,16.7 µM (active)
Cc1cc(C)c(C(=O)P(=O)(c2ccccc2)c2ccccc2)c(C)c1,,41.1 µM (active)
O=C(O)C=CC(F)(C(F)(F)F)C(F)(F)F,inactive,
Cc1ccc(O)cc1C,inactive,

Compound,outcome,AC50
CC(C)(C)OOC(C)(C)C,inactive,
OCC(F)(F)OC(F)(F)C(F)(F)OC(F)(F)C(F)(F)OC(F)(F)F,inactive,
O=S1(=O)OCC2C(CO1)C1(Cl)C(Cl)=C(Cl)C2(Cl)C1(Cl)Cl (stereo not given),,100 µM (active)
ClC(Cl)c1ccccc1,inactive,
O=S(=O)(F)C(F)(F)C(F)(F)C(F)(F)C(F)(F)C(F)(F)C(F)(F)C(F)(F)C(F)(F)F,inactive,
ClC(Cl)=C(c1ccc(Cl)cc1)c1ccccc1Cl,,98.5 µM (active)
CC1(C)CN=C(NN=C(/C=C/c2ccc(C(F)(F)F)cc2)/C=C/c2ccc(C(F)(F)F)cc2)NC1,,19.7 µM (active)
CC(C)(C)c1ccccc1OP(=O)(Oc1ccccc1)Oc1ccccc1,,11.8 µM (active)
c1cc2c3c(cccc3c1)CC2,inactive,
CC(O)C(F)(F)C(F)(F)F (stereo not given),inactive,
COP(N)(=S)OC,inactive,
c1nc[nH]n1,inactive,
Nc1ccc(Sc2ccc(N)cc2)cc1,inactive,
CCCCC(CC)COP(=O)(Oc1ccccc1)Oc1ccccc1 (stereo not given),,35.4 µM (active)
CCNc1nc(Cl)nc(NC(C)(C)C)n1,inactive,
CCOc1ccc(C(C)(C)COCc2cccc(Oc3ccccc3)c2)cc1,inactive,
Oc1ccccc1Br,inactive,
Nc1ccc2ccccc2c1,inactive,
Nc1ccc(Cl)cc1,inactive,
COP(=O)(CCC(=O)NCO)OC,inactive,
